Laboratory results as given in the supplement of paper PMC6555819.

Tests used:
Assay in all cases: PBM binding z-score (relative to random genomic background probes); higher = stronger binding; sequences stand for … in GC…GCGATTGACAGCGTAGAATGAAGG
[1] = tested on: FXR:RXRa (NR concentration 270 nM, RXRa partner concentration 90 nM)
Method in brief: (§1)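 Regression normalization was applied to scanned fluorescence from custom Agilent 4×180K protein-binding microarrays. Before scanning, arrays were incubated 1 h with ligand-free nuclear receptor dimers, and binding was detected with antibodies against each partner (one per run). Binding z-scores use the random background probes as reference.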

[2] = tested on: LXRa:RXRa (NR concentration 270 nM, RXRa partner concentration 90 nM)
Method in brief: as §1

[3] = tested on: LXRa homodimer (NR concentration 270 nM)
Method in brief: as §1

[4] = tested on: LXRb:RXRa (NR concentration 270 nM, RXRa partner concentration 90 nM)
Method in brief: as §1

[5] = tested on: LXRb homodimer (NR concentration 270 nM)
Method in brief: as §1

[6] = tested on: PPARa:RXRa (NR concentration 270 nM, RXRa partner concentration 90 nM)
Method in brief: as §1

[7] = tested on: PPARg:RXRa (NR concentration 180 nM, RXRa partner concentration 90 nM)
Method in brief: as §1

[8] = tested on: PPARg:RXRa 270nM:90nM, anti-RXR (NR concentration 270 nM, RXRa partner concentration 90 nM)
Method in brief: as §1

[9] = tested on: PPARg:RXRa 30nM:10nM, anti-RXR (NR concentration 30 nM, RXRa partner concentration 10 nM)
Method in brief: as §1

[10] = tested on: PPARg:RXRa 90nM:30nM, anti-RXR (NR concentration 90 nM, RXRa partner concentration 30 nM)
Method in brief: as §1

[11] = tested on: PPARg:RXRa DBDmut IVT, anti-RXR (DBD mutation: RXRa K156A/R161A, NR concentration 270 nM, RXRa partner concentration 90 nM)
Method in brief: as §1

[12] = tested on: PPARg:RXRa IVT, anti-PPARg (NR concentration 270 nM, RXRa partner concentration 90 nM)
Method in brief: as §1

[13] = tested on: PPARg DBDmut:RXRa IVT, anti-PPARg (DBD mutation: PPARg1 K132A/R137A, NR concentration 270 nM, RXRa partner concentration 90 nM)
Method in brief: as §1

[14] = tested on: PPARg DBDmut IVT, anti-PPARg (DBD mutation: PPARg1 K132A/R137A, NR concentration 270 nM)
Method in brief: as §1

[15] = tested on: PPARg homodimer (NR concentration 180 nM)
Method in brief: as §1

[16] = tested on: PXR:RXRa (NR concentration 270 nM, RXRa partner concentration 90 nM)
Method in brief: as §1

[17] = tested on: PXR homodimer (NR concentration 270 nM)
Method in brief: as §1

[18] = tested on: RARa:RXR (NR concentration 270 nM, RXRa partner concentration 90 nM)
Method in brief: as §1

[19] = tested on: RARa homodimer (NR concentration 270 nM)
Method in brief: as §1

[20] = tested on: RARb:RXRa (NR concentration 270 nM, RXRa partner concentration 90 nM)
Method in brief: as §1

| Sequence | PBM binding z-score [1] | PBM binding z-score [2] | PBM binding z-score [3] | PBM binding z-score [4] | PBM binding z-score [5] | PBM binding z-score [6] | PBM binding z-score [7] | PBM binding z-score [8] | PBM binding z-score [9] | PBM binding z-score [10] | PBM binding z-score [11] | PBM binding z-score [12] | PBM binding z-score [13] | PBM binding z-score [14] | PBM binding z-score [15] | PBM binding z-score [16] | PBM binding z-score [17] | PBM binding z-score [18] | PBM binding z-score [19] | PBM binding z-score [20] |
| --- | --- | --- | --- | --- | --- | --- | --- | --- | --- | --- | --- | --- | --- | --- | --- | --- | --- | --- | --- | --- |
| TTATATAGGTAATACAGGTGAAAGTCGGCATCTA | 0.622 | 1.12 | 0.509 | 0.772 | 0.539 | 2.7 | 3.5 | 3.07 | 2.07 | 2.5 | 6.01 | 5.97 | 1.64 | 2.72 | 1.34 | 0.367 | 0.343 | 0.639 | 1.4 | 0.616 |
| CGTCCAAGGTCGAGGTCAGTGAAAGAGACTCGAA | 4.56 | 3.15 | 0.186 | 2.74 | -0.695 | 4.31 | 2.53 | 3.25 | 0.231 | 1.81 | 1.1 | 2.35 | -1.04 | -1.22 | 1.43 | 3.59 | 0.491 | 3.61 | -0.0434 | 4.39 |
| TCTATTAGTTGAAGGGCAATCGACGAGTCCGTTT | 0.797 | 0.889 | 0.341 | 0.908 | 0.176 | 0.795 | 0.0366 | 1.98 | 3.75 | 2.67 | 2.4 | 0.352 | -0.193 | -0.223 | 0.916 | 0.833 | 0.904 | 0.162 | 0.81 | 1.24 |
| ATCACTAGGTAAAGTTCAGTGAAAGATCGATAGA | 0.984 | 1.7 | 1.43 | 1.17 | 0.688 | 2.22 | 2.59 | 3.38 | 1.45 | 2.7 | 3.89 | 3.29 | 1.1 | 0.944 | 1.33 | 1.91 | 1.73 | 1.48 | 1.19 | 2.7 |
| CAAACTAGGTCACCGGAAGGTCTAAGTCCGCATG | 3.99 | 3.38 | 0.494 | 2.73 | 0.609 | 5.3 | 8.5 | 7.22 | 4.98 | 6.82 | 8.57 | 9.1 | 1.59 | 1.51 | 2.47 | 2.44 | 0.0604 | 3.02 | 0.862 | 4.37 |
| TCGAGTATGTTAGGGGCATTCAGAATGGCGTCGA | 0.201 | 0.198 | -0.264 | 0.596 | -0.345 | 0.669 | 0.0373 | 0.882 | 0.884 | 1.02 | 0.969 | -0.000912 | -0.506 | -1.16 | -0.24 | 0.712 | 0.579 | 0.48 | 0.135 | 0.606 |
| CCTACTGGGCCATCAGTTCATTGATATCAACGTT | 0.0577 | -0.0476 | 0.218 | 0.257 | -0.567 | 1.11 | 1.34 | 2.19 | 0.638 | 1.48 | 4.11 | 3.98 | 0.61 | 0.651 | 0.245 | 1.18 | 2.78 | 0.106 | 0.0148 | 0.462 |
| TCTTGTAGATCAAAGGTTAAGAAAGCCGAAGCCT | 1.74 | 1.97 | -0.166 | 2.14 | -0.146 | 4.65 | 8.31 | 8.09 | 9.09 | 8.69 | 2.11 | 3.55 | 0.0229 | 0.863 | 1.18 | 2.02 | -0.0145 | 3.24 | 0.581 | 1.85 |
| TCATATACGTAAACAGGTGAAAGTCCGTAAGTTA | 1.15 | 1.2 | 0.468 | 1.33 | 0.615 | 1.75 | 1.14 | 2.99 | 4.45 | 3.61 | 2.72 | 1.26 | 1.21 | 1.05 | 1.24 | 1.19 | 0.801 | 1.68 | 1.67 | 0.855 |
| AGAACGAGGGCAATGAGCTGATAGCACGGGTGGC | 0.394 | 0.368 | -0.433 | -0.35 | -0.559 | 1.4 | 1.29 | 0.822 | -0.0771 | 0.27 | 3.25 | 2.14 | 0.548 | -0.351 | -0.0817 | 0.131 | 0.0255 | 0.176 | -0.301 | 2 |
| GCTTGTAGATCTAGGTTAAGAAAGACTAAGCTAA | -0.373 | -0.228 | -0.5 | -0.166 | -0.791 | 1.14 | 0.547 | 0.539 | 0.267 | 0.418 | 3.21 | 3.27 | 0.608 | 0.399 | -1.08 | -0.4 | -0.246 | 0.0619 | -0.0444 | 0.0938 |
